# PG9 Ab binder: binds the HIV-1 gp120 antibody PG9. TR-FRET gp120-PG9 antibody binding. 360,000 compounds, 0.43% hits. inhibition, % at 6.7 µM; in the data active = inhibition above about 8.5%
# ABCB6 inh MLPCN: inhibitors of human ABC transporter ABCB6. K562-ABCB6 porphyrin accumulation, flow cytometry, 1 h; stronger effect = lower value. fluorescence ratio to DMSO, % at 10 µM. 360,000 compounds, 0.19% hits. Q9NP58;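 active = fluorescence ratio to DMSO below 75%, the collection mean minus 3 SD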;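 also: signal is porphyrin accumulated inside mitochondria; 100% equals median channel fluorescence of DMSO control wells; lower ratio means ABCB6 inhibition with less porphyrin fluorescence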
# Exocytosis inh: blocks lytic granule exocytosis; AID 651702; 360,000 compounds, 0.66% hits; TALL-104 LAMP-1 surface exposure, flow cytometry; cells stimulated with thapsigargin and PMA; inhibition, % at 10 µM;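 active = inhibition above about 55%, limit read from the data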
# NR1D1 modulator: modulators of human Rev-erb alpha DNA binding; P20393; Rev-erbα–FITC-DNA binding, fluorescence polarization, 90 min; activity, % at 10 µM; 370,000 compounds, 0.79% hits; AID 1259318;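 active = activity above about 14%, limit read from the data; passing the limit was not always enough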;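 also: 0% = DMSO wells with 35 nM protein and 100% = DMSO wells with 750 nM protein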
# Target sequence (P20393 whole entry, looked up): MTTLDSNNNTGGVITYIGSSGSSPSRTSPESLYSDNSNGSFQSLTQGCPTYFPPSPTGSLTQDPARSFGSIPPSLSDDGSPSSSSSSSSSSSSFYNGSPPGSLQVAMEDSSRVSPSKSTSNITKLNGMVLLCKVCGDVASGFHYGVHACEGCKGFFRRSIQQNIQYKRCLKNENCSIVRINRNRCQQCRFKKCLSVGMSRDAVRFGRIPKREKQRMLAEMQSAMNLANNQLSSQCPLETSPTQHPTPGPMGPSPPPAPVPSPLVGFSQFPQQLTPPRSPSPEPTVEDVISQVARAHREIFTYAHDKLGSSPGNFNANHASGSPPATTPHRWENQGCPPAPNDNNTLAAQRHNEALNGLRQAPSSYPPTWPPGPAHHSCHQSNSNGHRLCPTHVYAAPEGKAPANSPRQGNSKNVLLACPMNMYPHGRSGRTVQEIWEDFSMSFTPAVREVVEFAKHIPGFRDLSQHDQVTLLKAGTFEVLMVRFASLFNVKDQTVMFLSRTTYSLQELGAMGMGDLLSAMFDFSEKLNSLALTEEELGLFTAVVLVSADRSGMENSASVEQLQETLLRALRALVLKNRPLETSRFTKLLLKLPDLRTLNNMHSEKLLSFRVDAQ
# VLA-4 inh: inhibition in a human VLA-4 binding assay | VLA-4 expressing cells, ligand binding flow cytometry | inhibition, % (about 7 µM as worked out from the volumes in the protocol) | 330,000 compounds, 0.2% hits | AID 2557; in the data active = inhibition above about 50%
# ABCB6 inh CP1: blocks the human ABCB6 transporter | shares compounds with ABCB6 inh MLPCN | 700 tested, under 10 active | AID 602430 | ratio response (% of DMSO), % at 10 µM | K562-ABCB6 porphyrin accumulation, flow cytometry, 1 h; stronger effect = lower value;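 active = repeat-averaged ratio response below 75% of DMSO, the collection mean minus 3 SD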;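 also: median porphyrin fluorescence at 575 nm with 488 nm excitation from mitochondria; lower ratio means less porphyrin signal so ABCB6 inhibition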
# Numbers without * were called inactive; nt = no result shown. An excerpt weighted towards active compounds, which were near 2% of everything screened.
SMILES,PG9 Ab binder,ABCB6 inh MLPCN,Exocytosis inh,NR1D1 modulator,VLA-4 inh,ABCB6 inh CP1
C[C@@H](O)CC#Cc1ccc2oc(=O)c(-n3cc(-c4ccsc4)nn3)cc2c1,2.0,99.0,31.2,-0.2,-6.6,nt
COc1ccc(OC)c(S(=O)(=O)NC(=O)C2(C)CCN2C(=O)Cc2ccccc2)c1 (stereo not drawn),0.1,98.0,8.9,-1.9,nt,nt
O=C(Oc1ccc2c(=O)c(Oc3ccc4ccccc4c3)coc2c1)c1cncc(Br)c1,-1.0,73.0*,4.6,2.2,5.1,102.0
NNc1nc2c(F)cccc2s1,-8.2,95.0,1.7,5.7,3.5,nt
O=S(=O)(NCc1csc(-c2cccnc2)n1)c1cccs1,-0.8,99.0,2.1,-1.1,-9.3,nt
O=C(C1CCCCC1)N1CCC(c2nc3c(nnn3Cc3c(F)cccc3Cl)c(=O)[nH]2)CC1,2.2,104.0,-6.3,-2.6,-10.1,101.0
O=C(Cc1cccs1)N1CCC(c2nc3c(nnn3Cc3ccccc3Cl)c(=O)[nH]2)CC1,-2.4,64.0*,-5.4,-2.7,1.7,100.0
COC(=O)c1ccccc1NC(=O)c1noc2c1CC(C(C)(C)C)CC2 (stereo not drawn),1.6,69.0*,-0.7,1.4,-15.6,100.0
COc1ccc2nc(SCC(=O)Nc3c(C)cccc3C)[nH]c2c1,-0.5,74.0*,0.2,-3.1,8.4,98.0
COc1ccc(-c2nnc(SCC(=O)N3CCc4ccccc4C3)o2)cc1,-1.0,56.0*,-1.2,-1.8,3.6,101.0
N#Cc1cccc(NC(=O)N2CCC(c3nc4c(nnn4Cc4cccc(Cl)c4)c(=O)[nH]3)CC2)c1,-2.3,90.0,3.1,-1.2,-0.8,98.0
c1ccc(-n2c(SCc3cccc4ccccc34)nnc2-c2ccncc2)cc1,nt,nt,nt,10.0,nt,nt
Cc1ccc(F)c(S(=O)(=O)NC(=O)C2(C)CCN2C(=O)Cc2cc(F)ccc2F)c1 (stereo not drawn),-1.2,102.0,0.7,-5.4,nt,98.0
CCc1cc(=O)oc2c(C)c(OCC(=O)N3CCCc4ccccc43)ccc12,-1.1,74.0*,0.6,-0.6,-6.4,99.0
COc1ccccc1N(C)S(=O)(=O)c1ccc(C(=O)N2CCCC(C(F)(F)F)C2)cc1 (stereo not drawn),nt,74.0*,0.8,nt,12.7,102.0
CCCN=Cc1sc2ccc(OCC)cc2c1O,1.2,74.0*,-1.8,-2.4,-1.9,104.0
O=S1(=O)c2c(cccc2N2CCSCC2)Oc2ccccc2CN1Cc1cn(Cc2ccc(Cl)cc2)nn1,nt,nt,nt,-1.4,nt,nt
O=C(O)C1CCN(C(=O)c2ccc(Cl)cc2)CC1,0.2,96.0,0.0,-0.7,0.7,nt
COC(=O)C1C(=O)C2=C(CC1C)NC(C)=C(C(=O)OC1CCCC1)C2c1ccc(N(C)C)cc1 (stereo not drawn),-0.1,96.0,-8.4,6.5,3.7,nt
COc1ccccc1CCC[C@H](CCS(=O)(=O)C(C)C)CC1CCCCC1,nt,nt,nt,2.3,nt,nt
COc1ccc(CN(CCCN2CCOCC2)C(=O)Nc2ccccc2)cc1OC,0.3,68.0*,-2.3,-1.7,3.5,98.0
Cc1cccc(NC(=O)C2CCN(S(=O)(=O)c3c(C)noc3/C=C/c3ccco3)CC2)n1,0.7,51.0*,-0.9,-0.9,4.9,98.0
Cc1ccc(S(=O)(=O)N(C)CC(=O)NCCCn2ccnc2)cc1,-0.7,61.0*,-3.2,-0.1,-0.2,101.0
CC(/C=N/NC(=O)c1cccc(F)c1)=C\c1ccccc1,-1.6,97.0,4.7,1.7,-28.1,nt
C=CCN1C(=O)[C@@H](CC(=O)NCCCOC)[C@]2(C(=O)OCC)CCCCC/C=C/12,nt,nt,nt,0.1,nt,nt
SMILES,PG9 Ab binder,ABCB6 inh MLPCN,Exocytosis inh,NR1D1 modulator,VLA-4 inh,ABCB6 inh CP1
CCOC(=O)CSc1nnc(NC(=O)c2cc([N+](=O)[O-])cc([N+](=O)[O-])c2)s1,0.6,74.0*,9.4,-2.0,28.3,97.0
CCN(CC)CCNC(=O)CCc1nnc2ccc(N3CCC(C)CC3)nn12,-1.6,99.0,-7.7,1.5,10.4,103.0
COc1ccccc1Oc1ncnc2c1oc1ccccc12,1.4,69.0*,-1.0,6.3,-6.4,100.0
Cc1ccc(CN2CCCCC(NC(=O)Nc3ccccc3-c3ccccc3)C2=O)cc1 (stereo not drawn),nt,nt,nt,0.2,nt,nt
COc1cccc(C(=O)N[C@H](C(=O)N2CCC[C@H]2C(=O)NCCc2ccccc2Cl)c2ccccc2)c1,2.0,nt,nt,2.8,nt,nt
COc1ccc(OC)c(C(C)NC(=O)C23CC4CC(CC(C4)C2)C3)c1 (stereo not drawn),-0.7,104.0,-7.2,7.7,-3.5,nt
O=C1CC(c2ccccc2)CC(O)=C1C=NCc1ccccc1Cl (stereo not drawn),0.8,15.0*,4.8,-0.5,-17.5,97.0
CCN(CC)CCNc1nc2c(c(=O)n(C)c(=O)n2C)n1C/C=C(/C)Cl,-0.3,73.0*,-0.2,0.2,-6.1,100.0
Cc1ccc(NC(=O)c2sc3nc(C)nc(N4CCN(c5ccccn5)CC4)c3c2C)c(C)c1,-2.5,93.0,-2.9,7.8,7.3,nt
COc1cccc(-c2nnc(SCc3cc(C)ccc3C)n2Cc2ccco2)c1,nt,nt,nt,-0.3,nt,nt
CCCC(=O)Nc1ccc2c(c1)Cc1ccccc1-2,-1.7,73.0*,20.1,2.6,0.6,99.0
O=C(NC1CCCCN(Cc2cccc(C(F)(F)F)c2)C1=O)c1cccc([N+](=O)[O-])c1 (stereo not drawn),nt,nt,nt,-1.7,nt,nt
COC(=O)[C@]12C[C@H](CC(=O)N3CCOCC3)C(=O)N(Cc3cccc4ccccc34)C1=C[C@H](C(C)(C)C)O[C@@H]2C,nt,nt,nt,-0.9,nt,nt
Cc1ccc(F)c(S(=O)(=O)NC(=O)C2(C)CCN2C(=O)Cc2ccccc2Cl)c1 (stereo not drawn),0.0,94.0,-0.7,0.4,nt,100.0
Cc1ccc(-n2c(SCc3ccc(Cl)c(Cl)c3)nnc2-c2ccc(C(C)(C)C)cc2)cc1,nt,nt,nt,2.2,nt,nt
Nc1[nH]c(C(=O)c2ccccc2)c(-c2cccc(C(F)(F)F)c2)c1C(=O)NCCc1c[nH]c2ccccc12,-1.4,nt,nt,6.3,nt,nt
CC1=C(C(=O)N(C(C)C)C(C)C)CC(CC(=O)NC2CC2)C(=O)N1Cc1ccc(C(C)(C)C)cc1 (stereo not drawn),2.0,98.0,-11.6,1.4,nt,nt
COC1=C[C@H](C(=O)NCc2ccc(Br)cc2)[C@H](C)[C@@H](c2ccccc2)CC1=O,nt,nt,nt,1.4,nt,nt
CC1(C(=O)NS(=O)(=O)c2ccc(C#N)cc2)CCN1C(=O)Cc1cc(F)ccc1F (stereo not drawn),-2.2,104.0,2.6,1.8,nt,99.0
Cc1ccc2c(c1)cc(CN(C(=O)N1CCOCC1)C1CCCC1)c1nnnn12,-1.4,98.0,-1.7,1.2,-4.3,nt
CCOc1ccccc1C(=O)N[C@H](C(=O)Nc1ccc(OC)c(S(=O)(=O)N2CCOCC2)c1)C(C)C,1.6,94.0,-0.6,7.5,6.0,nt
Cc1ccc2nc(CSc3nnc(Cc4cccs4)n3C3CCCCC3)cc(=O)n2c1,3.2,66.0*,1.3,1.8,-7.7,102.0
COc1ccc(N(C(=O)c2snc(C(N)=O)c2N)C(C(=O)NC2CCCC2)c2ccc(OC)c(OC)c2)cc1 (stereo not drawn),0.4,99.0,3.6,-5.0,12.3,nt
O=C(CC1CCCC1)N1CC[C@H]2[C@H](CCCN2Cc2ccccc2)C1,nt,nt,nt,-3.5,nt,nt
COc1cc(OC)cc(C(=O)NC(=S)Nc2ccc3[nH]c(=O)[nH]c3c2)c1,-1.8,98.0,10.4,7.3,-8.6,nt
Cc1cc(C)cc(NC(=O)c2cc3c(=O)n4ccccc4nc3s2)c1,-0.3,91.0,-4.2,0.1,-9.5,97.0
CC(C)CN(CC(C)C)C(=O)c1cn(C(C)c2ccccc2)nn1 (stereo not drawn),nt,nt,nt,4.1,nt,nt
